Holding throughout (experiment): NCI-60 one-dose screen, 48 h (100 = growth as untreated, 0 = no growth, -100 = all killed)
What all share (conditions): 10 µM

The test system of experiment [1] is SK-MEL-2 melanoma.
Experiment [2] deals with SN12C renal.
For experiment [3], the system named is UO-31 renal.
Experiment [4] concerns TK-10 renal.
For experiment [5], the system named is ACHN renal.
Experiment [6] relates to CAKI-1 renal.
The subject of experiment [7] is A498 renal.
For experiment [8], the system named is CCRF-CEM leukemia.
For experiment [9], the system named is MOLT-4 leukemia.

This is part of a sample that, as a whole, favours compounds with a hit. Of some 83,000 tested, about 20% had one in any assay.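 Treatment: one concentration, 48 hours, 96-well format. Scoring: percent growth, with anything below 10 considered active.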 Unmarked numbers belong to inactive results. Active and inactive are the calls of the source.

On to `Cc1ccc([P+](Cc2ccccc2)(c2ccccc2)c2ccccc2)cc1`, for which the growth was -29.1% (active) in experiment [1]; 19.3% in experiment [2]; 68.7% in experiment [3]; 12.3% in experiment [4]; 60.6% in experiment [5]; 76.7% in [6]. Besides, the growth is 23% in [7], 13.6% in experiment [8] and 6.83% (active) in [9].
`COc1ccc(-c2nc(-c3nc4ccc(C)cc4[nH]3)c3ccccn23)cc1`: the growth is 47% in experiment [1]; 44.9% in [2]; 14.4% in experiment [3]; 69.4% in experiment [4]; 55.6% in experiment [5]; 46.9% in experiment [6]. For the same compound, the growth in experiment [7] was 19.6%; in [8], 18.7%; in [9] it was 40.4%.
Consider `COc1ccc(/C=C2\SC(=S)N(CCCN3CCOCC3)C2=O)c(OC)c1`, for which the growth in [1] was 99%; in experiment [2] it was 93.8%; in [3] it was 86.8%; in [4] it was 104%; in experiment [5], 98%; in experiment [6], 94.4%. In addition, the growth in experiment [7] was 102%; in experiment [8], 75.7%; in experiment [9], 94.4%.
As for `N=C(N)c1ccc(-c2ccc(-c3ccccc3)s2)cc1F`, the growth is -83.8% (active) in experiment [1]; -83.6% (active) in experiment [2]; -91.2% (active) in experiment [3]; -95% (active) in experiment [4]; -98.3% (active) in experiment [5]; -81.3% (active) in experiment [6]. Moreover, the growth in [7] was -88.6% (active); in experiment [8], -60.9% (active); in experiment [9], -75.5% (active).
Take `c1ccc(COCC[P+](c2ccccc2)(c2ccccc2)c2ccccc2)cc1`: the growth in experiment [1] was -14.8% (active); in [2], 5.38% (active); in experiment [3], 46.9%; in experiment [4], 8.09% (active); in [5], 45.2%; in [6], 59.9%. Besides, the growth in [7] is -2.41% (active); in [8], 2.79% (active); in [9], -10.1% (active).
With `O=C(C=P(c1ccccc1)(c1ccccc1)c1ccccc1)c1ccc(Br)cc1`, the growth in [1] is 94.3%; in experiment [2] it was 96.5%; in experiment [3], 53.7%; in experiment [4] it was 95%; in experiment [5], 78.7%; in [6], 84.3%. For the same compound, the growth in [7] was 64.3%; in experiment [8] it was 55%; in [9], 0.436% (active).
As for `C#Cc1ccc(-n2c(/C=C/c3cc(OC)c(OC)c(OC)c3)nc3ncccc3c2=O)cc1`, the growth in experiment [1] was -2.4% (active); in experiment [2], 82.1%; in experiment [3], 45.8%; in [4] it was 112%; in experiment [5], 60.5%; in experiment [6] it was 64.2%. The growth in experiment [7] is 24.5%; in experiment [8], 55.9%; in [9], 65.2%.
With `COc1cc(-c2nc3cc(Cl)c(Cl)cc3[nH]2)ccc1OCC(=O)NN`, the growth was 95.9% in [1]; 78.7% in experiment [2]; 71.1% in experiment [3]; 126% in experiment [4]; 72.6% in experiment [5]; 41% in experiment [6]. In addition, the growth was 83.1% in experiment [7], 59.8% in experiment [8] and 67.8% in experiment [9].
For the compound `Cc1cccc2c(Nc3ccc(NS(C)(=O)=O)cc3)c3ccc([N+](=O)[O-])cc3nc12`, the growth was -19.1% (active) in experiment [1]; 7.61% (active) in [2]; 10.5% in experiment [3]; 20.7% in [4]; -11.4% (active) in [5]; 6.69% (active) in [6]. The results for the growth in experiment [7], in [8] and in experiment [9] were -11.2% (active), -9.83% (active) and -5.36% (active), respectively.
Take `COC(=O)CCCCCCCCC(C)c1ccc(C(C)=O)cc1` (centres undefined): the growth in [1] is 96%; in experiment [2] it was 110%; in experiment [3], 96.9%; in [4], 98.3%; in [5], 99.3%; in experiment [6] it was 97.6%. Also, the growth in [7] is 112%; in [8], 111%; in experiment [9], 89.8%.
`CCCCC(CC#N)(CCC)CCC`: the growth in [1] is 102%; in experiment [2] it was 106%; in [3] it was 90.6%; in experiment [4], 92.7%; in [5], 102%; in [6], 90.3%. For the same compound, the growth in experiment [7] is 103%; in [8] it was 94.7%; in [9], 97.5%.
In the case of `CCCN(CCC)CCCNC(=O)c1cc2c(-c3ccc(OC)c(OC)c3)nn(C)c2s1`, the growth in [1] was -31.3% (active); in [2] it was 20.8%; in experiment [3] it was 6.68% (active); in experiment [4], 55.8%; in [5] it was 25%; in experiment [6], 28.5%. Besides, the growth in experiment [8] was -15.9% (active); in [9], -8.08% (active).
Turning to `O=C/C=C/c1ccc([N+](=O)[O-])cc1Cl`, the growth in experiment [1] was 94.2%; in experiment [2] it was 97.5%; in experiment [3], 74.5%; in experiment [4], 139%; in [5], 115%; in experiment [6], 107%. In addition, the growth in experiment [8] was 42.6%; in experiment [9], 86.6%.
Turning to `COc1ccc(Nc2nc(NCc3ccccc3)c3ccccc3n2)cc1`, the growth in experiment [1] was 63.4%; in experiment [2], 69.5%; in experiment [3], 58.9%; in experiment [4] it was 40.6%; in experiment [5], 15.6%; in experiment [6], 35.7%. Besides, the results for the growth in experiment [8] and in [9] were 68.4% and 81.8%, respectively.
As to `Cc1ccc(-n2nnc3c(sc4ccccc43)c2=O)cc1`, the growth was 83% in [1]; 76.7% in [2]; 9.98% (active) in experiment [3]; 56.7% in [4]; 15.2% in experiment [5]; 48.7% in experiment [6]. The figures for the growth in experiment [7], in experiment [8] and in [9] were 102%, 76.3% and 90.6%, respectively.
Consider `Brc1ccc(-c2cn3ccnc3c(-c3ccc(Br)cc3)n2)cc1`, for which the growth is 30.8% in experiment [1]; 53.7% in [2]; 41.6% in experiment [3]; 84.2% in experiment [4]; 54.6% in [5]; 39.6% in experiment [6]. Further, the growth in experiment [8] is 44.8%.

For the origin of these results see PubChem BioAssay (NCI).
